# Screens deposited in PubChem BioAssay by National Center for Advancing Translational Sciences (NCATS).
# A selection: hits, their analogues and other compounds. The true share with any hit is near 3%.
# LmPK inhibitor: blocks Leishmania mexicana pyruvate kinase activity; Q27686; purified LmPK, Kinase-Glo ATP luminescence, 1 h; Potency, µM (highest dose often 57.5 µM), inactives show top-dose activity change, negative = inhibition, usual class: inhibitors; hit rate 0.37% among 290,000
# Target sequence (Q27686 whole entry, looked up): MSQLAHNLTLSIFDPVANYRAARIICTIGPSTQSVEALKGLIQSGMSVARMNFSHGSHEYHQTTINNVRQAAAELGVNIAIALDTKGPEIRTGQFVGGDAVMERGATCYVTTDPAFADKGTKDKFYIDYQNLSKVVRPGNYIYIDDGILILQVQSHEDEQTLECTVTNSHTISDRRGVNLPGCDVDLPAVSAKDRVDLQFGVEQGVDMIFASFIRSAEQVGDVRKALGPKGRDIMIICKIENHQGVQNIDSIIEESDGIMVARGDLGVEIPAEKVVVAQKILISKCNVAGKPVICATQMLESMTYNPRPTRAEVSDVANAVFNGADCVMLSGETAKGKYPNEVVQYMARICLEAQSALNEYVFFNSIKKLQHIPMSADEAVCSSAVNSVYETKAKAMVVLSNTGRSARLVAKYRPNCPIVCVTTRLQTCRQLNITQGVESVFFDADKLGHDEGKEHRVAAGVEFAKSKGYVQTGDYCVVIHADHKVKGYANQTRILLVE
#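 Kinase-Glo luminescence read after 1 h RT reaction of 0.1 nM LmPK with 0.5 mM PEP and 0.1 mM ADP. Activity scaled between uninhibited and enzyme-free controls.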
# TbPYK inhibitor: blocks Trypanosoma brucei pyruvate kinase; TbPYK enzyme, Kinase-Glo Plus ATP luminescence, 45 min; Potency, µM (titrated, usually from 76.8 µM), inactives show at the highest dose activity, negative = inhibition, actives largely listed as inhibitors; hit rate 0.12% among 410,000; AID 624173; note: nearly all actives have a fitted effect of over 50% in size
#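 In this concentration-response screen, enzyme-free wells defined baseline while DMSO plates tracked drift. Each reaction combined TbPYK, substrate, compound and 130 uM ADP for 45 min at room temperature. Kinase-Glo Plus luminescence gave the signal.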
# Sm TGR inh: S. mansoni TGR enzyme inhibition. hit rate 3% among 360,000. purified TGR, DTNB reduction, TNB absorbance 405 nm. Potency, µM (highest dose often 114 µM), for inactives: top-dose activity change, negative = inhibition, hits mostly inhibitors; note: nearly all actives have a fitted effect of over 60% in size
#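 TGR 20 nM + NADPH 100 uM (dispensed conc.), cpd preinc 15 min RT; start with NADPH (500 uM addition) then DTNB (15 mM addition). Kinetic TNB absorbance, 405 nm filter. Four-parameter Hill fit across titration.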
# RE007 growth inh: less growth of the S. pombe RE007 Vpr strain | S. pombe RE007 Vpr strain, BacTiter-Glo ATP luminescence, 24 h | Potency, µM (highest dose often 92.2 µM), inactives show at the top dose activity change, negative = less growth, most hits filed as inhibitors | hit rate 0.21% among 360,000; active = well fitted falling curve with a large enough effect; inconclusive = small, poorly fitted or top-dose-only effect; inactive = no such curve, though single readings can be large or run the other way; note: nearly all actives have a fitted effect of over 50% in size
#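 Fission yeast RE007 carrying one integrated HIV-1 vpr copy, seeded at OD 0.01 in PMG+AL medium with 23 nL pinned compound. Grown 24 h at 30 degrees; viability read by BacTiter-Glo luminescence after 5 min.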
# * = called active by the depositor; ? = inconclusive; · = no result given; [ ] = another dose, or the depositor's remark. Unless noted, calls come from the whole dose curve; as a rule, active = well fitted curve in the direction sought with a large enough effect; inconclusive = small, poorly fitted or top-dose-only effect, or another doubt; inactive = no such curve, though single readings can be large; an effect the other way counts as inactive or inconclusive. % is set by controls: 0 for no effect and ±100 for the full control effect; potency is the fitted concentration of half-maximal effect.
SMILES,LmPK inhibitor,TbPYK inhibitor,Sm TGR inh,RE007 growth inh
COc1ccc(N(CC(=O)Nc2cccc(Cl)c2C)S(=O)(=O)c2c(C)nn(C)c2C)cc1,·,-3%,4%,·
CCOc1ccc(C(NC(C)=O)c2ccc(OC)c(OC)c2)cc1 (stereo not drawn),6%,-11%,2%,9%
O=C(O)c1ccccc1SC1CC(=O)N(c2ccc3c(c2)OCO3)C1=O (stereo not drawn),8%,11%,2.2µM*,22µM*
CC(C)CN(Cc1c(O)ccc2ccccc12)CC(C)C,0%,-1%,·,-27%
O=C1O[C@H]2[C@@H](OC(O)[C@@H]2O)[C@H]1O (stereo partly drawn),·,-6%,·,·
O=C(NC1CC1)C1=C[C@H](C2CCCCC2)C[C@H](OCc2ccc(CO)cc2)O1,2%,2%,-5%,17%
COc1ccc(-c2[nH]n(-c3ccc([N+](=O)[O-])cc3)c(=O)c2C=NCCN2CCNCC2)cc1,16µM*,·,3%,·
CC(=O)c1ccc(NC(=O)C2CCC(CNS(=O)(=O)c3ccc4c(c3)CCCC(=O)N4)CC2)cc1 (stereo not drawn),·,1%,5%,·
Cc1ccc(N2C(=O)CC(Sc3ccccc3C(=O)O)C2=O)cc1C (stereo not drawn),-2%,1%,4µM*,14µM*
Cc1ccc(OCc2nc3ccccc3n2Cc2ccccc2Cl)cc1,·,-2%,12%,·
CC(=O)Nc1ccc(N=Cc2c(O)n(Cc3ccco3)c(=O)[nH]c2=O)cc1,4%,-5%,25µM*,-9%
COCCN(CCOC)Cc1c(O)ccc2c1O/C(=C\c1ccc(C)o1)C2=O,-3%,0%,1.8µM*,4%
COc1ccc(-c2nnc3ccc(SCC(=O)NCc4ccco4)nn23)cc1,1%,-11%,40µM*,18%
CNC(=O)c1ccccc1Sc1ccc2c(/C=C/c3ccccn3)n[nH]c2c1,·,0%,·,·
O=C(NCc1ccccc1)c1nc(S(=O)(=O)Cc2ccccc2)ncc1Cl,-4%,-6%,8.9µM*,-6%
CC(C)(CC(=O)c1ccccc1)CC(=O)c1ccccc1,·,-3%,·,22%
N/C(=N\OC(=O)c1ccc2c(c1)OCO2)c1cccc(Br)c1,13µM*,-30%,1%,-24%
COc1ccc(CCNC(=S)NC(=O)c2ccccc2)cc1C,3%,0%,3.5µM*,-14%
CCOC(=O)N1CCC2(CC1)C(C#N)=C(N)Oc1n[nH]c(C)c12,-1%,2%,2%,-2%
COc1ccc(C(=O)NC(=S)NC(C)C)cc1Br,0%,-5%,16µM*,-12%
COc1ccc2[nH]c3c(c2c1)CCN1C(=O)C(CC(=O)NCc2cccc(C(F)(F)F)c2)C[C@H](C(=O)N(C(C)C)C(C)C)[C@@]31C (stereo partly drawn),·,-2%,·,-10%
CC(=O)N1CCC2(CC1)C(C#N)=C(N)OC1=C2C(=O)CC(C)(C)C1,-3%,4%,-8%,-1%
COc1cc(CN2CCC(C(=O)N3CCCC(C)C3)CC2)cc(OC)c1O (stereo not drawn),-4%,-1%,10µM*,-16%
Cc1nc2sc3c(c2c(=O)n1NC(=O)CCBr)CCCC3,2%,-16%,40µM*,2%
COc1cc(CCC(=O)NCc2ccc3c(c2)CCN3C(=O)c2ccc(F)cc2)cc(OC)c1OC,·,3%,5%,·
SMILES,LmPK inhibitor,TbPYK inhibitor,Sm TGR inh,RE007 growth inh
COc1ccc(C2Nc3ccccc3C(=O)N2Cc2ccco2)cc1COc1ccc([N+](=O)[O-])cc1 (stereo not drawn),-1%,-1%,-6%,-7%
CO[C@H]1OC2O[C@@]3(C)CC[C@H]4[C@H](C)CC[C@@H]([C@H]1C)[C@@]24OO3 (stereo partly drawn),·,4%,·,·
O=C(NCc1ccncc1)c1cccc(S(=O)(=O)N2CCc3ccccc32)c1,·,-2%,28µM*,2%
CO[C@H]1C[C@@H]2CC[C@@H](C)[C@@](O)(O2)C(=O)C(=O)N2CCCC[C@H]2C(=O)O[C@H]([C@H](C)C[C@@H]2CC[C@@H](OC(=O)C(C)(CO)CO)[C@H](OC)C2)CC(=O)[C@H](C)/C=C(\C)[C@@H](O)[C@@H](OC)C(=O)[C@H](C)C[C@H](C)/C=C/C=C/C=C/1C,·,-4%,·,·
Cc1ccc(NNS(=O)(=O)c2ccc(C)cc2)cc1,34%,?,7.9µM*,32µM*
COc1ccc(CNC(=O)CN(Cc2ccc(OC)cc2)C(=O)CCC(=O)Nc2ccccn2)cc1,-4%,-1%,11%,1%
CCCCc1nc2c(c3c1C[C@H](C)OC3)CN(C(=O)Cc1cccc(OC)c1)CC2,-3%[11.5 µM],·,·,·
CCc1ccc(C(=O)Nc2cccc(-c3nc4cc(C(C)C)ccc4o3)c2)cc1,·,-1%,0%,·
CC1=C(C(=O)OCc2ccc(C)cc2)C(c2ccccc2F)CC(=O)N1 (stereo not drawn),·,-8%,0%,·
COc1ccccc1/C=N/OCc1cc(C(C)=O)ccc1OC,1%,-8%,11µM*,5%
N/C(=N\OC(=O)c1ccccc1Cl)c1cccnc1,?,-1%,-1%,20µM*
O=C(Nc1nnc([C@H]2C[C@H](O)[C@@H](CO)O2)s1)Nc1cccc(Cl)c1Cl,·,2%,·,-5%
CC1(C)SC2[C@@H](N=CN3CCCCCC3)C(=O)N2[C@H]1C(=O)O (stereo partly drawn),·,4%,·,·
COc1ccc(CCNC(=O)CSc2nc3[nH]ncc3c(=O)n2-c2ccccc2Br)cc1OC,8%[11.5 µM],-11%,9%,-5%
COC(=O)C1=C(C(=O)OC)[C@@H]2N(Cc3ccccc3)c3ccccc3[C@@]23C[C@@H](C(=O)OC)N(S(=O)(=O)c2ccc(C)cc2)C3=N1,-3%[11.5 µM],·,·,·
CC1(C)CC(=O)C2=C(C1)OC(N)=C(C#N)C21CCN(Cc2ccccc2)CC1,3%,-5%,14µM*,0%
CCCN1CCC(=O)N([C@H](CSc2ccc(OC)cc2)Cc2ccccc2)CC1,2%,4%,20µM*,5%
C=CCc1ccc(O)c(-c2ccc(O)c(CC=C)c2)c1,4%,3%,45µM*,?
O=C(CSc1nc2nc(-c3cccs3)cc(C(F)(F)F)c2c(=O)[nH]1)C(F)(F)F,-1%,-4%,3.5µM*,10%
COc1ccc2c(c1OC)C(=O)N(c1cccc(C)c1)C2,14µM*,-16%,-3%,-12%
CC(C)(C)NC(=S)N/N=C\c1ccc(-c2ccc([N+](=O)[O-])cc2)o1,0%,1%,2.2µM*,-11%
CC1=CC(c2ccc(Cl)cc2)n2nc(NC(=O)CCC(=O)O)nc2N1 (stereo not drawn),0%,-18%,10µM*,17%
O=c1ccc(-c2ccc(S(=O)(=O)Nc3ccccc3Cl)o2)n[nH]1,-2%,-3%,40µM*,0%
N/C(Cc1ccc(Cl)cc1Cl)=N\OC(=O)c1cccs1,4%,2%,-5%,18µM*
COc1ccccc1N1CCN(C2CC(=O)N(c3cccc(Br)c3)C2=O)CC1 (stereo not drawn),-4%,2%,45µM*,?
Oc1cncc(Cc2ccccc2)c1,-3%,0%,32µM*,23%
CCN1C(=O)C2(C(C(=O)c3ccc(C)o3)=C(O)C(=O)N2CCCN(C)C)c2ccccc21 (stereo not drawn),-4%,-15%,32µM*,0%
O=C(NC(=S)NC(=O)c1ccccc1F)c1ccccc1F,0%,3%,2.8µM*,-1%
CCOC(=O)c1c(C)c(C(=O)Nc2ccc3c(c2)OCO3)c(C)n1C,0%,-20%,13%,-5%
